# Values joined by “and” are separate entries in the source; they are usually repeats but may differ in a detail not shown here. Identical values can stand only once. The whole screen tested about 300,000 compounds, of which about 37,000 (12%) were called active. Rule as the data show it: active = max response mostly above about 13% (no sharp cut-off); inactive = mostly below about 14%. What follows is part of a selection rich in actives, with near analogues and random picks from the rest.
# Test: Cycloheximide Counterscreen for Small Molecule Inhibitors of Shiga Toxin; also: read at 38.3 µM for the half of the compounds with a filed dose; 0% is about no effect
# Details: cell reporter, cycloheximide protein synthesis inhibition counterscreen; hits give high values
row,Structure (SMILES),max response
1,CSCCC(NC(=O)c1cc([N+](=O)[O-])cc([N+](=O)[O-])c1)c1nc2ccccc2[nH]1 (stereo not drawn),-1.41% (inactive)
2,C=CCNC(=O)c1csc(-c2ccccc2)n1,28.5% (active)
3,Cc1cccc2c1-c1sc(C(=O)NCCCN3CCc4ccccc4C3)cc1CO2,1.19% (inactive)
4,Cc1ccc(S(=O)(=O)c2nnn3c2nc(N2CCN(c4ccccn4)CC2)c2ccccc23)cc1,-2.94% (inactive)
5,Cc1nn(CC(=O)Nc2ccc3c(c2)OCO3)c(C)c1[N+](=O)[O-],0.353% (inactive)
6,Cc1nonc1C1CCCN1Cc1nc(-c2ccc(F)cc2F)oc1C (stereo not drawn),6.22% (inactive)
7,Cn1nc(C(F)(F)F)c(C(=O)Nc2cccc(C(F)(F)F)c2)c1SCc1ccc(Cl)cc1,-3.55% (inactive)
8,CC(CCn1cccn1)NC(=O)CCc1nnc(CCc2ccccc2)o1 (stereo not drawn),5.1% (inactive)
9,Cc1cc(C)n(S(=O)(=O)c2cccc([N+](=O)[O-])c2)n1,0.92% (inactive)
10,COc1ccc(CNC(=O)C2CC(c3ccc(C(F)(F)F)cc3)=NO2)cc1 (stereo not drawn),-0.982% (inactive)
11,Cc1cccc(-[n+]2c(-c3cccc(Br)c3)[nH]c3nc4ccccc4nc32)c1,0.81% (inactive)
12,COc1ccc(-c2noc(CSc3ccc(C)cc3)n2)cc1,10.3% (inactive)
13,CCCC1=Nc2cc(C(=O)NCc3ccco3)ccc2Sc2ccccc21,12.1% (inactive)
14,Cc1ccc(C(=O)NN(CCC#N)C2=NS(=O)(=O)c3ccccc32)cc1,0.601% (inactive)
15,C=C(C)CNC(=S)/N=c1\scc(C)n1CC,10.1% (inactive)
16,Cc1cc(-c2ccccc2)nc(N2CCC(C(=O)NC34CC5CC(CC(C5)C3)C4)CC2)n1,27.8% (active)
17,CCOc1cc(CN2CCN(C(=O)CC(C)C)CC2)ccc1OC,-2.09% (inactive)
18,CC(C)(C)OC(=O)N1CCC(C(=O)NNC(=O)c2ccc(Cl)cc2Cl)CC1,1.42% (inactive)
19,O=C(c1ccc2c(c1)N(Cc1ccc(F)cc1)C(=O)c1ccccc1S2(=O)=O)N1CCN(c2ccccn2)CC1,0.32% (inactive)
20,Cc1ccc2c(=O)oc(N(C)C)nc2c1,-3.11% (inactive)
21,CC(C)C(C)NC(=O)COc1ncnc2ccccc12 (stereo not drawn),-3.43% (inactive)

row,Structure (SMILES),max response
1,Cc1cc(C(=O)NNC(=O)CCC2CCCCC2)c(C)o1,-7.16% (inactive)
2,O=C1CCN(C(=S)NCCc2ccccc2)CC1,16% (inactive)
3,COc1ccc(-c2csc(Cc3nc(O)cs3)n2)cc1,37.4% (active)
4,CC(C)N1CCC(NC(=O)Nc2ccccc2)CC1,-2.49% (inactive)
5,CCOC(=O)c1csc(NC(=O)Nc2cccc(OC)c2)n1,15% (active)
6,Cc1nn(-c2ccccc2)c(Cl)c1/C=N/NC(=O)c1nn(C)cc1[N+](=O)[O-],30.2% (active)
7,COc1ccc(NC(=O)c2cn(-c3ccccc3)nc2SC)cc1,15.2% (active)
8,Cc1cc(C)cc(NC(=O)N2CCCCCCC2)c1,-5.05% (inactive)
9,CCOC(=O)C1(Cc2cccc(OC)c2)CCN(C(C)CC(C)(C)O)CC1 (stereo not drawn),-3.86% (inactive)
10,Fc1ccc(-c2ccc(CNCc3ccccn3)o2)cc1Cl,11.4% (inactive)
11,CCCCCCNS(=O)(=O)c1ccccc1Br,-2.52% (inactive) and 6.23% (inactive)
12,CCCc1nnc(NC(=O)c2cc(OC)cc(OC)c2)s1,8.3% (inactive)
13,Cc1cccc(CN2CCC(n3nccc3NC(=O)c3ccccc3C)CC2)n1,2.27% (inactive)
14,CC(C)(C)NCc1cc(Br)ccc1OC1CCCC1,-4.63% (inactive)
15,Cc1nc(CN(C)C(=O)CC2C(=O)NCCN2Cc2ccc(F)cc2)cs1 (stereo not drawn),-1.31% (inactive)
16,COc1ccc(COC(=O)N/N=C(\C)CC(=O)Nc2ccc(Cl)cc2)cc1,12.4% (inactive)
17,N#Cc1nc(Cc2ccccc2)oc1NCCc1ccccc1,39.2% (active)
18,Cc1ccc(OCC(=O)Nc2ccc(N3CCN(C(=O)c4ccco4)CC3)cc2)c(C)c1,-1.02% (inactive)
19,COc1ccc(COCCN2CCN(S(=O)(=O)c3ccccc3)CCC2=O)cc1,-3.54% (inactive)
20,O=C(Nc1cccc2cccnc12)c1cccc(Cl)c1,49.1% (active)
21,CCOC(=O)C1(Cc2ccccc2C)CCCN(C(=O)c2ccc(COC)o2)C1 (stereo not drawn),35.6% (active)

row,Structure (SMILES),max response
1,CNc1ccc(SC#N)cc1,-2% (inactive)
2,CSc1nc(C)cc(SC(C(C)=O)C(=O)Nc2ccccc2)n1 (stereo not drawn),31.9% (active)
3,Cc1ccc(C)c(NC2=NCC(=O)N2c2ccc3c(c2)OCCO3)c1,17.5% (active)
4,CCc1[nH]nc(C(=O)N2CCCC(CO)(Cc3ccc(F)cc3F)C2)c1C (stereo not drawn),-3.79% (inactive)
5,CC(C)c1cc(C(=O)N/N=C/c2ccoc2)c(O)c(C(C)C)c1,6.52% (inactive)
6,CCOC(=O)C1=C(O)/C(=C/c2cc(C)n(-c3ccccc3)c2C)N=C1C,10.2% (active)
7,O=C(Nc1ccccc1)OCc1cc(-c2ccc(Cl)cc2)on1,-2.77% (inactive)
8,Cc1noc(C)c1CCC(=O)N1CCCC(CO)(Cc2ccccc2)C1 (stereo not drawn),30.9% (active)
9,C/C(=N/NC(=O)c1ccncc1)c1ccc2c(c1)OCO2,0.639% (inactive)
10,Cc1ccccc1/[N+]([O-])=C/c1ccncc1,9.27% (inactive)
11,COc1ccc(-c2nc3cnccn3c2NC(C)(C)CC(C)(C)C)cc1O,-1.64% (inactive)
12,O=C(O)C1CCCN1C1=NS(=O)(=O)c2ccccc21 (stereo not drawn),-4.57% (inactive)
13,Cc1cc(NC(=O)c2ccccc2C)no1,32.6% (active)
14,COc1cccc(/C=C2\Sc3ccc(C(=O)NCC4CCCO4)cc3N(C)C2=O)c1 (stereo not drawn),6.25% (inactive)
15,Cc1cccc2sc(N(CCCN(C)C)C(=O)CCS(=O)(=O)c3ccccc3)nc12,8.46% (inactive)
16,COc1ccc(N(CC(=O)NC2CCCCC2)S(=O)(=O)c2c(C)[nH]c(=O)[nH]c2=O)cc1,-1.68% (inactive)
17,COc1ccccc1N1CCN(C(=O)C(=O)N/N=C/c2ccccc2F)CC1,-0.733% (inactive)
18,Cc1ccc(-c2noc(CNC(=O)c3ccoc3C)n2)cc1,11% (inactive)
19,Cc1ccccc1OCC(=O)N(Cc1cccc(F)c1)C1CCS(=O)(=O)C1 (stereo not drawn),-13% (inactive)
20,CC(C)(C)c1ccc(Cn2nnc3c(=O)[nH]c(C4CCCN(C(=O)c5ccco5)C4)nc32)cc1 (stereo not drawn),4.58% (inactive)
21,C=CCN(CC=C)C(=O)Nc1ccc(OCC)cc1,12.5% (inactive)
